Among the data in the supplement of paper PMC4709259 are mean cell size values, retold here.

Where a name gives a salt, the structure may show the parent alone. ± gives the standard deviation.

For this experiment, the system named is Jurkat. In words: mean cell size (FSC-A) relative to DMSO control (fraction of control); higher = larger cells. To be noted: 48 h. In a few lines:
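Jurkat cells seeded at 600 cells/µl were incubated 1 h, then exposed for 48h to the Enzo Screen-Well FDA Approved Drug Library v2.0 at 25µM in 0.9% (v/v) final DMSO. Drugs that cut counts below 20% of controls were diluted 10-fold and retested, down to 25nM. Cell count and mean cell size (forward scatter area) were read on an Accuri C6 flow cytometer, relative to solvent-only controls. Plates held 6-12 controls; values are means of 3 biological replicates.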
Compound `CN(C)CC[C@@H](c1ccc(Cl)cc1)c1ccccn1` [Dexchlorpheniramine Maleate] (concentration: 25 µM) registered a mean cell size of 0.964 ± 0.033.
For the compound `Clc1ccc2c(c1)CCc1cccnc1C2=C1CCNCC1` [Desloratadine] (concentration: 25 µM), the mean cell size was 1 ± 0.05.
The result for `NS(=O)(=O)c1cc(C2(O)NC(=O)c3ccccc32)ccc1Cl` (stereo not given) [Chlorthalidone] (concentration: 25 µM) reads 1.03 ± 0.028.
The value for `CC(=O)/N=c1/sc(S(N)(=O)=O)nn1C` [Methazolamide] (concentration: 25 µM) was 1.02 ± 0.035; that for `CCCN(CCC)S(=O)(=O)c1ccc(C(=O)O)cc1` [Probenecid] (concentration: 25 µM) was 0.993 ± 0.012.
The result for `NC(=O)c1cnccn1` [Pyrazinamide] (concentration: 25 µM) reads 1 ± 0.031.
The compound `CCCCS(=O)(=O)N[C@@H](Cc1ccc(OCCCCC2CCNCC2)cc1)C(=O)O` [Tirofiban·HCl] (concentration: 25 µM) showed a mean cell size of 0.937 ± 0.023.
`CC(=O)OC[C@H]1O[C@@H]([S-])[C@H](OC(C)=O)[C@@H](OC(C)=O)[C@@H]1OC(C)=O.CCP(CC)CC.[Au+]` [Auranofin] (concentration: 250 nM) had a mean cell size of 0.9833 ± 0.0086.
The result for `CC(=O)OCC(=O)[C@@]1(O)CC[C@H]2[C@@H]3CCC4=CC(=O)CC[C@]4(C)[C@H]3C(=O)C[C@@]21C` [Cortisone Acetate] (concentration: 25 µM) reads 1.01 ± 0.028; that for `COc1c(C)c2c(c(O)c1C/C=C(\C)CCC(=O)OCCN1CCOCC1)C(=O)OC2` [Mycophenolate Mofetil] (concentration: 25 µM), 0.892 ± 0.0081.
